# Assay outcomes as filed in PubChem BioAssay.
# TR SRC2 fluor cs: counter-screen for TRb-SRC2 inhibitors: fluorescence interference; TRb/SRC2 Texas Red total fluorescence interference; Potency, µM (series often up to 106 µM), inactives show top-dose fluorescence change, negative = quenching; actives 0.29% (n = 280,000); active = well fitted curve in either direction with a large enough effect; inconclusive = small, poorly fitted or top-dose-only effect; note: potency is the fitted concentration of half-maximal effect; % is set by controls: 0 for no effect and ±100 for the full control effect
#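 Human TRb ligand-binding domain at 0.6 uM with 20 nM Texas Red SRC2 peptide in Tris buffer containing 1 uM T3 and 5% DMSO, incubated with compound 5 h at ambient temperature. Total fluorescence (555/632 nm) calculated as parallel + 2 × perpendicular.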
# TRb SRC2 PPI: TRbeta-SRC2 interaction inhibition; P10828; TRbeta-SRC2 peptide binding, fluorescence polarization; receptor liganded with 1 µM T3; Potency, µM (highest dose often 106 µM), without a hit: at the top dose activity change, negative = inhibition, most hits filed as inhibitors; actives 0.065% (n = 280,000); AID 1469; active = well fitted inhibition curve with a large enough effect; inconclusive = small, poorly fitted or top-dose-only effect, or effect the other way;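 note: potency is the fitted concentration of half-maximal effect; plate controls were bound peptide for no effect and peptide without receptor for full effect; nearly all actives have a fitted effect of over 50% in size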
#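 Binding of a 20-amino-acid Texas Red SRC2 peptide (20 nM) to TRb ligand-binding domain (0.6 uM) with agonist T3 at 1 uM was followed by fluorescence polarization after a 5 hr room-temperature incubation.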
# RGS12 GoLoco inh: inhibitors of human Gai1-RGS12 GoLoco interaction (red fluorophore); P63096; Gai1:RGS12 GoLoco peptide FP, rhodamine, 10 min; Potency, µM (top dose mostly 61.6 µM), inactives show at the top dose activity, negative = inhibition, actives largely listed as inhibitors; actives 0.44% (n = 230,000); active = well fitted inhibition curve with a large enough effect, not every such curve was filed as active; inactive = no such curve, though single readings can be large or run the other way; note: potency is the fitted concentration of half-maximal effect; % is set by controls: 0 for no effect and ±100 for the full control effect; nearly all actives have a fitted effect of over 30% in size
# Menin-MLL FL inh: menin-MLL binding inhibition, fluorescein peptide | Fluorescence polarization, fluorescein-MLL peptide displacement from menin | FP activity change, % at 61.4 µM | 290,000 tested, under 10 active; active = well fitted curve in the direction sought with a large enough effect in the polarisation, not every such curve was filed as active; inconclusive = small, poorly fitted or top-dose-only effect, or effect the other way, or a change in a side signal; inactive = no such curve, though single readings can be large or run the other way; the % refers to the polarisation; note: % of control where 0% means no effect
# Menin MLL FP TR: displaces Texas Red mutant MLL peptide from human menin | AID 1768 | O00255 | Menin + Texas Red MLL mutant peptide, fluorescence polarization | Potency, µM (doses to about 61.6 µM), inactives show top-dose FP activity change, negative = inhibition, usual class: inhibitors | actives 0.23% (n = 270,000); active = well fitted inhibition curve with a large enough effect in the polarisation, with a control signal flat, not every such curve was filed as active; inconclusive = small, poorly fitted or top-dose-only effect, or effect the other way, or a change in a side signal; inactive = no such curve, though single readings can be large or run the other way; the % refers to the polarisation; note: potency is the fitted concentration of half-maximal effect; % of control where 0% means no effect
# CXXC DNA block: inhibitors of human MLL CXXC domain-DNA interaction; Potency, µM (titrated, usually from 115 µM), without a hit: top-dose activity change, negative = inhibition, usual class: inhibitors; MLL-CXXC / FITC-HOXA9 DNA fluorescence polarization; AID 2662; actives 0.037% (n = 290,000); Q03164; active = well fitted inhibition curve with a large enough effect in the polarisation, with a control signal flat, not every such curve was filed as active; inconclusive = small, poorly fitted or top-dose-only effect, or effect the other way, or a change in a side signal; inactive = no such curve, though single readings can be large or run the other way; the % refers to the polarisation; note: potency is the fitted concentration of half-maximal effect
#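 Fluorescence polarization: 7 uM MLL-CXXC (stock) preincubated 5 min with compounds, then 50 nM fluorescein-HOX-A9 DNA (stock) added; 30 min ambient. Buffer 50 mM Tris-HCl pH 7.5, 50 mM NaCl, 1 mM DTT, 0.05% BSA.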
# Numbers without * were called inactive; ? = inconclusive; · = not tested or not shown; ! = a repeat was not active; [ ] = dose if it differs, or a comment. Compounds with a hit are over-represented: about 0.5% of the library has one in this group of screens.
SMILES,TR SRC2 fluor cs,TRb SRC2 PPI,RGS12 GoLoco inh,Menin-MLL FL inh,Menin MLL FP TR,CXXC DNA block
COc1ccc(Cl)cc1NC(=O)Cn1c(=O)oc2ccccc21,·,·,·,10.2,?,1.6%
Clc1cccc(N2CCN(c3ncnc4c3nc3n4CCCCC3)CC2)c1,-2.7%,-1.0%,·,·,·,·
Cc1c2c(c(O)c3c(O)cccc13)C(=O)O[C@H]2C1C(N(C)C)C(O)=C(C(N)=O)C(=O)[C@H]1O (some centres undefined),22.4µM*[quencher],?,·,-0.5,?,·
COC(=O)c1cc2sc(Cl)cc2n1Cc1nc(-c2ccc(OC)cc2)oc1C,3.2%,-2.7%,·,·,·,·
Cn1c(C(O)C(O)c2ccccc2)nc2ccccc21 (centres undefined),-0.7%,-0.7%,-0.1%,5.0,0.1%,-3.1%
CCC1CN(C(=O)N2CCC(C(=O)N3CCN(c4ccccc4F)CC3)CC2)c2ccccc2O1 (centres undefined),0.0141µM*[quencher],-2.6%,·,·,·,·
Cc1c2ccccc2nc2c(F)c(NCCO)c(F)c(F)c12,-14.5%,4.6%,20µM*,?,?,?
COC(=O)c1ccc(C23CC2(C(NP(=O)(c2ccccc2)c2ccccc2)c2ccccc2)C3)cc1 (centres undefined),-9.1%,3.2%,1.41µM*,17.4,-2.4%,·
Cc1ccccc1CSCc1nc2ccccc2[nH]1,1.12µM*[quencher],-14.5%[53 µM],16.6%,3.2,34.4%,-14.4%
O=C1c2ccccc2-c2ccc(N(Cc3ccc(Br)cc3)Cc3ccc(Br)cc3)cc21,·,·,7.6%[14.2 µM],·,·,·
CCOC(=O)c1cc(-c2ccccc2)n(-c2cccc(C(=O)N(C)c3ccc(C)cc3)c2)c1C,0.0%,-1.5%,·,·,·,·
N#CC(C#N)=C(N)/C(C#N)=C/c1ccc2[nH]ccc2c1,-12.9%,0.2%,57.9%,·,·,·
CC(=O)c1cccc(NC(=O)COC(=O)COc2c(Cl)cc(Cl)c3ccc(C)nc23)c1,5.0%,-4.8%,5.4%,0.8,8.9%,2.3%
CCOc1ccc2noc3c2c1C(=O)c1ccccc1-3,?,50.1µM*,-14.9%,?,8.91µM*,?
Cc1ccc(NC(=O)/C(C#N)=C(\N)C(Cl)(Cl)Cl)nc1,1.6%,-1.3%,3.55µM*,?,-22.6%,-25.0%
CC1CCC(C(C)C)C(OCC[N+](C)(C)C)C1 (centres undefined),-17.5%,1.1%,3.98µM*,-1.1,-1.9%,0.0%
O=C(Cn1cc2c(n1)CCCC2)NCc1ccccn1,3.5%,-3.7%,15.8µM*,1.4,24.5%,-27.9%
CC(=O)N(O)C/C=C/c1cccc(Oc2ccccc2)c1,-1.7%,-10.1%,·,-5.0,7.6%,·
CCCCn1cc(S(=O)(=O)c2ccc(Cl)cc2)c(=O)c2cc(F)c(N3CCCC(C)C3)cc21 (centres undefined),100µM*[quencher],-14.8%,·,·,·,·
C[N+]1(CC(=O)OCCCC2CCCCC2)CCCC1,-2.6%,-6.3%,9.6%,0.1,-1.6%,-10.5%
COc1ccc(F)cc1S(=O)(=O)Nc1cccc(-c2ccc(N3CCC(C)CC3)nn2)c1,6.31µM*[quencher],-19.8%,·,·,·,·
CSCC[C@H](N)C(=O)N[C@@H](CCCN=C(N)N)C(=O)N[C@@H](CC(C)C)C(=O)N[C@@H](Cc1ccccc1)C(=O)N[C@H](C(=O)O)C(C)C,-0.3%,0.9%,·,-0.7,-7.9%,·
CC(=O)N1c2ccc(S(=O)(=O)Nc3ccc(Cl)cc3C)cc2CC1C (centres undefined),-4.1%,-1.2%,·,·,·,·
O=c1c(-c2cc(-c3ccccc3)nc3c2COc2ccc(Cl)cc2-3)coc2ccccc12,?,2.4%,·,·,·,·
CCOc1cccc2sc(N(CCN(CC)CC)C(=O)c3ccco3)nc12,14.1µM*[quencher],-11.2%,·,·,·,·
SMILES,TR SRC2 fluor cs,TRb SRC2 PPI,RGS12 GoLoco inh,Menin-MLL FL inh,Menin MLL FP TR,CXXC DNA block
CCOc1ccc(NC(=O)N2CCC(CN3CCCCCC3)CC2)cc1,126µM*[quencher],-29.3%,·,·,·,·
COC1=CC(=O)C(C(=O)c2ccccc2)=CC1=O,-7.4%,?,6.31µM*,?,?,·
Cc1cc(O)ccc1C1(c2ccc(O)cc2C)OC(=O)c2ccccc21,0.5%,-7.8%,-2.2%,3.2,19.7%,-5.0%
Cc1ccc(NC(=O)C(=O)NCCc2csc3nc(-c4ccccc4C)nn23)cc1Cl,-16.5%,-0.1%,·,·,·,·
O=C(NCC(c1cccnc1)N1CCN(Cc2ccccc2)CC1)C(=O)Nc1cccc(F)c1 (centres undefined),0.251µM*[quencher],-13.5%,·,·,·,·
Cc1cc(O)c(-c2cc(O)c(C)cc2O)cc1O,-3.3%,1.7%,0.316µM*!,2.3,·,10.6%
Cn1nnnc1SCCNCc1ccccc1OCc1ccccc1F,10µM*[quencher],-4.5%,·,·,·,·
COc1ccc(OC)c(N=c2oc3cc(O)ccc3cc2C(N)=O)c1,-22.7%,11.7%,17.8µM*,8.3,-8.4%,24.2%
Cc1cc(C)c2c(=O)n(CC(=O)N3CCC(N4CCCCC4)CC3)sc2n1,-0.1%,-0.2%,-49.9%,-1.4,1.6%,17.2%
COc1cc(/C=C2\CC(C(C)(C)C)C/C(=C\c3cc(OC)c(OC)c(OC)c3)C2=O)cc(OC)c1OC (centres undefined),·,·,·,-15.8,7.94µM*,?
Cc1cn(C2OC(COC(=O)c3ccccc3)C(OC(=O)c3ccccc3)C2OC(=O)c2ccccc2)c(=O)[nH]c1=O (centres undefined),-0.3%,-7.9%,1.0%,1.4,-6.1%,-9.5%
COc1cc(/C=C2/S/C(=N/S(=O)(=O)Cc3ccccc3)NC2=O)c([N+](=O)[O-])cc1OC,2.7%,-6.7%,25.1µM*,2.2,·,-12.5%
CCCn1cc(S(=O)(=O)c2cc(C)ccc2C)c(=O)c2cc(F)c(N3CCOCC3)cc21,25.1µM*[quencher],?,·,·,·,·
CCN(CC)c1ccc(C(=C2C=CC(=[N+](CC)CC)C=C2)c2ccccc2)cc1,0.2%,-7.9%,·,-6.0,-27.7%,·
CCN(Cc1cccc(S(=O)(=O)O)c1)c1ccc(C(=C2C=CC(=[N+](CC)Cc3cccc(S(=O)(=O)[O-])c3)C=C2)c2ccccc2)cc1,89.1µM*[quencher],?,·,·,·,·
COc1ccc(-c2noc(N3CCC(C(=O)N4CCN(c5ccccc5F)CC4)CC3)n2)cc1,56.2µM*[quencher],?,·,·,·,·
Fc1ccccc1COc1ccc(Br)cc1CNCc1ccncc1,-3.2%,-12.9%,-6.8%,-1.0,?,-19.8%
Oc1ccc(NCc2ccc(OCc3ccccc3)cc2)cc1,-13.4%[11.2 µM],-0.1%[11.2 µM],·,?,?,-10.6%
Cc1cc(Cl)ccc1OCC(=O)N(Cc1ccco1)Cc1ccco1,-1.5%,-3.8%,·,·,·,·
CC1N(C)c2cc(NC(=O)c3ccco3)ccc2C1(C)C (centres undefined),44.7µM*[fluorescent],?,164.4%,0.5,?,-2.2%
C[C@@]12C[C@H](O)C3[C@H](CCC4=CC(=O)CC[C@]43C)[C@H]1CC[C@@H]2c1csc(-c2ccccc2)n1 (some centres undefined),·,·,5.9%[14.2 µM],·,·,·
CCNC(=O)c1c(NC(=O)Cc2coc3cc(C)cc(C)c23)sc2c1CCCC2,7.1%,2.5%,·,·,·,·
